Among the data in PubChem BioAssay AID488922 (Johns Hopkins Ion Channel Center, 2010) are B-score values, retold here.

Hit rate of the full screen: of about 310,000 compounds, about 3,800 (1.2%) were called active.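 Rule for the calls: active = ratio B-score over 3 SD below the library mean, with starting fluorescence within 5 SD of its mean; inactive = the rest, inconclusive results apart.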 The sample as a whole holds a higher share of actives than the screen did.

For the assay, the target named is Potassium channel subfamily K member 9 (Homo sapiens) (UniProt Q9NPC2). As to the kind of experiment: KCNK9 potassium channel inhibitors, primary screen, HEK293 cells, thallium flux (AID 488922).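 For B-score: negative B-score means less thallium flux so channel inhibition.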 Conditions: HEK293 KCNK9, FluxOR thallium flux fluorescence, at 10 µM; hits give low values.
Potassium channel subfamily K member 9 (Homo sapiens), sequence (Q9NPC2 whole entry, looked up): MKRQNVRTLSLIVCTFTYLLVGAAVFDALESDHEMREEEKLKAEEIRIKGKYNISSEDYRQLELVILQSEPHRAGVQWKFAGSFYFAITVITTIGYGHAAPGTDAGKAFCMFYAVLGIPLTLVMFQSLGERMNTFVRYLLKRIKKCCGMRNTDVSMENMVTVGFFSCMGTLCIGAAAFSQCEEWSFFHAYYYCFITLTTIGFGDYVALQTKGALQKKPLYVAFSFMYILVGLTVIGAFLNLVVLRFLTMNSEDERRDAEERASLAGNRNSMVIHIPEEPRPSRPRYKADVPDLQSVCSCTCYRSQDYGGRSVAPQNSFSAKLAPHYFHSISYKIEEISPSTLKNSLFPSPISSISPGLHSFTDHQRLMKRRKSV
Consider `COc1cccc(CNS(=O)(=O)c2ccc3c(c2)CC(C)N3C(=O)C2CCC2)c1` (configuration not stated), for which the B-score entry was “inactive”.

Take `CC(C)(C)NC(=O)Cn1c(SCC(=O)Nc2nccs2)nc2ccccc21`: the B-score result was “inactive”.

Regarding `COc1cccc(OC)c1C(=O)Nc1nnc(C(C)C)s1`, the B-score result was “inactive”.

For the molecule `COc1ccc(OC)c(C(=O)c2coc3ccc(O)c(CN4CCOCC4)c23)c1`, the B-score entry was “inactive”.

Turning to `CCCCNC(=O)N1CCN(S(C)(=O)=O)CC1`, the B-score entry was “inactive”.

Regarding `CCn1c(SCC(=O)Nc2cc(C)c(Cl)cc2OC)nnc1-c1ccco1`, the B-score entry is “inactive”.

For the molecule `COc1ccc(COC(=O)NC(C(=O)O)c2ccccc2)cc1` (configuration not stated), the B-score result was “inactive”.

With `CC(C)c1ccc2c(c1)c(SC(C)(C)C)c(CC(C)(C)C(=O)O)n2Cc1ccc(Cl)cc1`, the B-score result is “inactive”.

For `O=C1CCN(Cc2ccc([N+](=O)[O-])cc2)CCN1[C@H](CO)Cc1ccccc1`, the B-score result was “inactive”.

Consider `COc1ccc(C(=O)Nc2ccccc2C(=O)NCc2ccco2)cc1`, for which the B-score result is “inactive”.

For `COc1ccccc1N1CCN(C(=O)c2cc3c(-c4ccc(Cl)cc4)nn(C)c3s2)CC1`, the B-score was -13.6 (active).

For the molecule `CCOc1ccc(C(C)C)cc1S(=O)(=O)n1nc(C)cc1C`, the B-score is -10.1 (active).

On to `CCC(c1nnnn1Cc1ccco1)N(Cc1cc2cc(OC)ccc2[nH]c1=O)C1CCCCC1` (configuration not stated), for which the B-score entry is “inactive”.

With `Cc1ccc2cccc(OCCCOc3ccccc3CO)c2n1`, the B-score entry is “inactive”.

Take `CCOc1ccc2[nH]c(=O)c(CN(Cc3nnnn3CCc3ccccc3)CC3CCCO3)cc2c1` (configuration not stated): the B-score is -9.63 (active).

Turning to `CCOC(=O)c1cc(C(=O)Nc2ccc(S(=O)(=O)Nc3ccc(OC)cc3)cc2)nn1C`, the B-score entry is “inactive”.

On to `CCNc1nc(-c2cc3ccccc3o2)cs1`, for which the B-score result is “inactive”.

In the case of `O=C(OCCOCn1cc(Br)c(=O)[nH]c1=O)c1ccccc1`, the B-score entry was “inactive”.

Regarding `COc1ccc(CN(C)C(=O)CC(c2ccccc2)c2ccccc2)cc1`, the B-score entry is “inactive”.

Consider `COc1ccc(C2Nc3ccccc3C(=O)N2c2ccc(F)cc2)cc1Cn1nnc2ccccc21` (configuration not stated), for which the B-score entry was “inactive”.

As to `CCOC(=O)c1cc2sccc2n1Cc1ccc(C#N)cc1`, the B-score is -12.8 (active).

Take `COc1ccc(C2NC(=O)N(C)C(C)=C2[N+](=O)[O-])cc1` (configuration not stated): the B-score result was “inactive”.

For the molecule `O=C1c2ccccc2S(=O)(=O)N1CC(O)Cn1c2ccccc2c2ccccc21` (configuration not stated), the B-score was -10.9 (active).

Turning to `c1n[nH]c(NCc2ccc3c(c2)OCO3)n1`, the B-score entry is “inactive”.

As to `Cc1ccc(C)c(OCCC(=O)OCC(=O)c2ccc3c(c2)NC(=O)CO3)c1`, the B-score entry was “inactive”.

For `Cc1cccc2cc(CN(Cc3nnnn3Cc3ccccc3)C3CCCC3)c(=O)[nH]c12`, the B-score is -11.5 (active).

Regarding `COc1ccc(/C=N/NC(=O)c2ccccc2)cc1OS(=O)(=O)c1ccccc1`, the B-score result was “inactive”.

In the case of `CCOC(=O)/C(=N\Nc1cc(Cl)ccc1Cl)N1CCN(C)CC1`, the B-score result was “inactive”.

As to `CN(CC(=O)Nc1ccc(F)cc1)CC(=O)Nc1ccc(Cl)c(S(=O)(=O)N2CCOCC2)c1`, the B-score entry is “inactive”.

Turning to `O=C(Nc1ccccc1)O/N=C1/CCCc2occc21`, the B-score entry is “inactive”.

For `COc1ccc(C2=NN(c3ccccc3)C(c3cccs3)C2)cc1` (configuration not stated), the B-score result was “inactive”.

In the case of `CC(C)(C)c1ccc(C(=O)NCc2ccco2)cc1`, the B-score entry was “inactive”.

In the case of `COc1ccc(CNS(=O)(=O)c2ccc(NC(=O)N3CCCCC3)cc2)cc1`, the B-score result was “inactive”.

Turning to `CN(c1ccc(OCC(=O)O)cc1)S(=O)(=O)c1ccc2ccccc2c1`, the B-score result is “inactive”.

With `C#CC(C)(C)NC(=O)c1cnc(-c2ccccc2)nc1-c1ccccc1`, the B-score result was “inactive”.

Turning to `Cc1ccc(C(C[N+](=O)[O-])c2c(C)cc3ccccn23)cc1` (configuration not stated), the B-score result was “inactive”.

As for `COc1cc(C(=O)NCC2(c3ccccc3)CCCC2)ccc1OC(C)C`, the B-score entry was “inactive”.

In the case of `COc1ccc(-c2csc(NC(=O)COC(=O)c3ccc(Br)o3)n2)cc1`, the B-score result is “inactive”.

On to `COc1ccc(NC(=O)NN2CCN(C)CC2)c(OC)c1`, for which the B-score result was “inactive”.

Turning to `Fc1ccc(/C=N/Nc2nc(-c3cccnc3)nc3ccccc23)cc1`, the B-score result was “inactive”.

`CCN(CC)CCn1cnc2c1c(=O)n(CCOC(=O)c1cc(OC)c(OC)c(OC)c1)c(=O)n2C`: the B-score entry was “inactive”.

With `CCOc1ccc(/C=N/NC(=O)CSc2ccccn2)cc1O`, the B-score result was “inactive”.

Regarding `COc1ccc(NCCc2ccccn2)cc1`, the B-score entry is “inactive”.

For `Fc1ccc2c(c1)C(c1cccnc1)=NNC(c1cccs1)=N2`, the B-score result was “inactive”.

Regarding `O=c1[nH]c(CSc2ncc(-c3ccc(F)cc3)n2Cc2ccco2)nc2ccccc12`, the B-score entry was “inactive”.

For `COc1cc(C(=O)OC2CCOC2=O)c([N+](=O)[O-])cc1OC` (configuration not stated), the B-score entry is “inactive”.

Turning to `CNC(=O)c1sc(Nc2ccc(OCc3ccccc3)cc2)nc1C`, the B-score entry is “inactive”.

On to `CC1(C)CC(=O)CC2(C1)NCC(c1ccccc1Cl)c1c2[nH]c2ccccc12` (configuration not stated), for which the B-score is -14.9 (active).

For the molecule `O=C(Nc1ccc(Br)c2cccnc12)c1ccc(Cn2cc([N+](=O)[O-])cn2)o1`, the B-score is -12.7 (active).

Consider `CC(C)(C)n1nnnc1C(c1ccc(Cl)cc1)N1CCSCC1` (configuration not stated), for which the B-score entry is “inactive”.

`CN(c1ccccc1)S(=O)(=O)c1cccc(NC(=O)Cc2c(F)cccc2Cl)c1`: the B-score was -15.5 (active).

Turning to `CC1(C)CC(=O)C=C(N2CCCC2)C1`, the B-score result was “inactive”.

With `CCOCCCNC(=O)Cc1cc(=O)[nH]c(=O)[nH]1`, the B-score entry is “inactive”.

In the case of `CC(=O)Nc1ccc(S(=O)(=O)NNC(=O)CCc2ccccc2)cc1`, the B-score result was “inactive”.

Turning to `O=C(NCCc1ccccc1)c1ccc2c(c1)N(Cc1ccccc1)CCS2`, the B-score is -9.05 (active).

Turning to `Cc1cc(C)nc(SCC(=O)c2ccc(Cl)cc2)n1`, the B-score entry is “inactive”.

In the case of `Cc1ccc(NC(=O)c2cc([N+](=O)[O-])ccc2Cl)c(O)c1`, the B-score is -10.2 (active).

For `COc1ccccc1C1SCCN1C(=O)c1ccc([N+](=O)[O-])cc1` (configuration not stated), the B-score result is “inactive”.

Take `COc1ccc(/C=N/NC(=O)c2ccc3c(c2)OCCO3)c(OC)c1`: the B-score entry was “inactive”.

On to `CCCCCOC(=O)C1=C(C)Nc2nnnn2C1c1ccc(OC)c(OC)c1OC` (configuration not stated), for which the B-score result is “inactive”.

Turning to `O=[N+]([O-])/C=C1\CCCCCN1`, the B-score result was “inactive”.

As for `COc1ccc(-n2ncc3c2CC(C)(C)CC3NC(=O)CCc2c(C)noc2C)cc1` (configuration not stated), the B-score entry was “inactive”.

As for `COC(=O)CCCC1=CC2=C(c3ccccc3)C(=O)C(C)(OC(=O)C3CCCC3)C(=O)C2=CN1c1ccc(OC)cc1` (configuration not stated), the B-score result is “inactive”.

As for `O=C(Cc1ccccc1)n1nc(-c2ccccc2)nc1NCc1ccco1`, the B-score is -9.15 (active).

In the case of `O=P(O)(CN1CCCCCC1)C1Cc2ccccc2C1`, the B-score entry is “inactive”.

Turning to `Cc1nc2ccccc2c(=O)n1NC(=O)c1ccc(Cl)c([N+](=O)[O-])c1`, the B-score entry was “inactive”.

With `O=C(Cc1ccc(S(=O)(=O)N2CCCC2)s1)NC1CCCCCC1`, the B-score result is “inactive”.

Regarding `COc1ccc(OCCCC(=O)NCCc2ccccc2)cc1`, the B-score result was “inactive”.

As for `CC(=O)N(C1=C(Cl)C(=O)c2ccccc2C1=O)c1ccc(C(=O)O)cc1`, the B-score is -6.74 (active).

Regarding `Cn1nc(-c2ccc(Cl)cc2)c2cc(C(=O)NCc3ccco3)sc21`, the B-score result was “inactive”.

With `O=C(COc1ccc(F)cc1)N(CC1=CCS(=O)(=O)C1)c1ccccc1`, the B-score entry is “inactive”.

As for `CCC(C)NC(=O)c1nn(C)c(=O)c2ccccc12` (configuration not stated), the B-score result was “inactive”.

Take `O=C(COC(=O)c1c2c(nc3ccccc13)CCCC2)c1ccc(Br)s1`: the B-score is -9.29 (active).

In the case of `Cc1cc(=O)[nH]c(N/N=C/c2c(C)nn(-c3ccccc3Cl)c2Cl)n1`, the B-score was -6.92 (active).

Regarding `Cc1ccnc(NC(=O)Cn2ccc([N+](=O)[O-])n2)c1`, the B-score result was “inactive”.

On to `C=CCSc1nc(Cc2ccc(Cl)cc2)nc2ccccc12`, for which the B-score entry is “inactive”.

In the case of `O=C(CN1CCN(c2ccc(F)cc2)CC1)Nc1ccccc1`, the B-score result was “inactive”.

Turning to `COc1ccc(C2CC(c3cccs3)=NN2c2ccc(F)cc2)cc1OC` (configuration not stated), the B-score is -7.88 (active).

Take `CN(C)/C=C(\C#N)C(=O)c1cccnc1Oc1cccc(F)c1`: the B-score entry was “inactive”.

Regarding `COc1ccc(-c2nc3c(s2)CCc2onc(-c4ccc(OC)cc4)c2-3)cc1`, the B-score result was “inactive”.

In the case of `C/C(=N\N(C)C)c1ccc(OCCOc2ccc([N+](=O)[O-])cc2)cc1`, the B-score result is “inactive”.

Regarding `CCCCNS(=O)(=O)c1ccc2nc(SCC(=O)Nc3cc(C)cc(C)c3)[nH]c2c1`, the B-score entry was “inactive”.

Regarding `COc1ccc(NC(=O)CN(C)CC(=O)Nc2cccc(C(F)(F)F)c2)cc1`, the B-score was -11.5 (active).

On to `CC(C)CCNC(=O)CN(C(=O)Cn1nnc(-c2ccc(F)cc2)n1)C1CCCC1`, for which the B-score entry is “inactive”.

As to `COc1cc(Cl)c(C)cc1NC(=O)CSc1nnc(-c2ccco2)n1CC(C)C`, the B-score was -10 (active).

For the molecule `Cc1nc(N2CCN(c3ccccn3)CC2)c2c(C)c(C(=O)Nc3ccc(F)cc3)sc2n1`, the B-score entry was “inactive”.

For the molecule `COc1ccc(S(=O)(=O)N2CCN(C(=O)N(C)C)C2C)cc1` (configuration not stated), the B-score entry was “inactive”.

For `CCCSc1nc(NCc2ccco2)c2c3c(sc2n1)COC(C)(CC)C3` (configuration not stated), the B-score was -9.18 (active).

In the case of `Cc1ccc(-n2ncc3c(Nc4cccc(C(=O)O)c4)ncnc32)cc1`, the B-score result is “inactive”.

Consider `COc1ccc(NC(=O)CN(C)C(=O)CC2CCCCC2)cc1`, for which the B-score result was “inactive”.

Take `CN(CC(=O)Nc1ccc(S(=O)(=O)N2CCCC2)cc1)Cc1ccc(Cl)c(Cl)c1`: the B-score entry was “inactive”.

Regarding `COc1cccc(CNC(=O)C(=O)NCCC2CCCCN2S(=O)(=O)c2ccc(C)cc2)c1` (configuration not stated), the B-score result was “inactive”.

As to `COc1cc(C(=S)N2CCOCC2)cc(OC)c1OC(=O)c1cc([N+](=O)[O-])cc([N+](=O)[O-])c1`, the B-score entry was “inactive”.

In the case of `CC(c1ccco1)N(C(=O)Nc1ccccc1)C1CCCCC1` (configuration not stated), the B-score entry is “inactive”.

In the case of `Clc1ccc(COn2c(-c3ccc(Cl)cc3Cl)nc3ncccc32)cc1`, the B-score was -10.6 (active).

With `Cn1nc(-c2ccccc2)c(CSc2cccc(Cl)c2)c1Cl`, the B-score was -8.39 (active).

Turning to `CCCC1=Nc2cc(C(=O)NCc3ccco3)ccc2Sc2ccccc21`, the B-score is -8.7 (active).

On to `O=C(NCc1ccncc1)c1ccc(NS(=O)(=O)c2cccc([N+](=O)[O-])c2)cc1`, for which the B-score entry was “inactive”.

On to `O=C(Cc1ccc2c(c1)CCCC2)Nc1ccccc1Cl`, for which the B-score result was “inactive”.

In the case of `O=C(CCl)N(Cc1cccc([N+](=O)[O-])c1)c1cccc(Cl)c1`, the B-score result is “inactive”.

In the case of `COc1ccccc1N1CC(C(=O)Nc2nnc(SCC(=O)NCC3CCCO3)s2)CC1=O` (configuration not stated), the B-score entry is “inactive”.

For `CCN(CC)CCNC(=O)c1ccc(NC(=O)c2c(F)cccc2Cl)cc1`, the B-score entry was “inactive”.
